Results from PubChem BioAssay AID489028 (Sanford-Burnham Center for Chemical Genomics, 2010).
Hit rate of the full screen: of about 10,000 compounds, about 5,600 (56%) were called active. The set was probably picked from earlier hits. The list is a sample of the results. Unmarked numbers belong to inactive results. Rule as the data show it: active = inhibition above about 40%; inactive = the rest.

Target: Protein Mdm4 (Homo sapiens) + E3 ubiquitin-protein ligase Mdm2 (Homo sapiens) (UniProt O15151+Q00987)
Assay: Mdm2-MdmX complex disruptors, retested hits, confirmation, luminescence, single concentration (AID 489028)
Conditions: Mdm2-MdmX binding, luminescent assay; at 8 µM; active compounds read high

Chain of Protein Mdm4 (Homo sapiens) + E3 ubiquitin-protein ligase Mdm2 (Homo sapiens) (O15151 whole entry, looked up): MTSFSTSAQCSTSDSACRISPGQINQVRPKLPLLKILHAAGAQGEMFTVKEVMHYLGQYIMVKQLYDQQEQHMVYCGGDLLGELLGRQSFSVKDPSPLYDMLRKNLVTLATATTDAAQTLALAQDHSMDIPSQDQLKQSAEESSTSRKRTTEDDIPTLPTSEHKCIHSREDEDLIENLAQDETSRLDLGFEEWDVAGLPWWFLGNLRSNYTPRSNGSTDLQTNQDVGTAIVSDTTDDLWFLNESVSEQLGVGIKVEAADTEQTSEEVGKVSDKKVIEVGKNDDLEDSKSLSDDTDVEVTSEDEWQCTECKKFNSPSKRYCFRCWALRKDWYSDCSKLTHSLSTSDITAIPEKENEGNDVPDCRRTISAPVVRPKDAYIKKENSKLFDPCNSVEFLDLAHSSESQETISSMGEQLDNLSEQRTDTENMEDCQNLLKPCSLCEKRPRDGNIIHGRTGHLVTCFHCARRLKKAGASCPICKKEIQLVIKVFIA
Chain of Protein Mdm4 (Homo sapiens) + E3 ubiquitin-protein ligase Mdm2 (Homo sapiens) (Q00987 whole entry, looked up): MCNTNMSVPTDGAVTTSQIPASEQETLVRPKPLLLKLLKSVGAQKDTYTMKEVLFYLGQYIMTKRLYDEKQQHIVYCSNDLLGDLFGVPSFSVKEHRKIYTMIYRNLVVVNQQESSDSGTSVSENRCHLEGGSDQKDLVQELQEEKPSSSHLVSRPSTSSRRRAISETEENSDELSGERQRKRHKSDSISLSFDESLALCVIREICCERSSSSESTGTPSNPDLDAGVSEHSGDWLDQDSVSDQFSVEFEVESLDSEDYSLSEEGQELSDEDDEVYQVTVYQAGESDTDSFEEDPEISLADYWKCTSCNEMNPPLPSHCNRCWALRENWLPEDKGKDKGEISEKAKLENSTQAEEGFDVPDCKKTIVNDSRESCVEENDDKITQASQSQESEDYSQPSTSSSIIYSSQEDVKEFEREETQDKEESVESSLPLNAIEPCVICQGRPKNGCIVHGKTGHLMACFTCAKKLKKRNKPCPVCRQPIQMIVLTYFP

SMILES | inhibition
COc1ccc(NC(=O)c2cc(-c3cc(OC)c(OC)c(OC)c3)nc3ccccc23)c(OC)c1 | 57% (active)
COc1cccc2sc(N(CCCN(C)C)C(=O)C(c3ccccc3)c3ccccc3)nc12 | 86.2% (active)
COc1ccc(NC(=O)/C(Cl)=C(/Cl)S(=O)Cc2ccc(C)cc2)cn1 (stereo not given) | 99.5% (active)
CCOC(=O)c1c(-c2cccc(C)c2)csc1NC(=O)c1c(-c2ccccc2)noc1C | 92.6% (active)
O=C(C[C@H]1C/C=C\C[C@@H](NC(=O)OCC2c3ccccc3-c3ccccc32)C(=O)O[C@@H](c2ccccc2)CNC1=O)N[C@H](CO)Cc1ccccc1 | 28.4%
CCN1C(=O)c2cccc3c(S(=O)(=O)Nc4ccccc4O)ccc1c23 | 39%
CSc1nc(-c2ccccc2)nc(C(Cl)Cl)n1 | 98.6% (active)
Cc1cc(C)c2[nH]c(=O)c(CN(Cc3ccccc3)C(=S)NCCCN(C)C)cc2c1 | 37%
Cc1cccc(Nc2nc3c(S(=O)(=O)c4ccccc4)nnn3c3ccccc23)c1C | 48.2% (active)
Cc1nc2ccccc2nc1N/N=C/c1ccc(O)cc1O | 61.6% (active)
Cc1ccc(Oc2nc(-c3ccccn3)nc3ccccc23)cc1 | 3.9%
COc1ccccc1C1C2=C(COC2=O)Nc2cc3c(cc21)OCO3 (stereo not given) | 62.8% (active)
Cc1cccc(N(C)C(=O)c2cc3c(=O)[nH]c4ccc(C)cc4c3s2)c1 | 73.5% (active)
COc1ccc2c(c1OC)C(=O)OC2Nc1nc(-c2ccccc2)cs1 (stereo not given) | 73.8% (active)
O=C(NCC1CCCO1)c1cc2c([nH]c3ccccc32)c(-c2ccc(F)cc2)n1 (stereo not given) | 61.5% (active)
O=C(Cc1csc(Nc2nc(=S)[nH]c3ccccc23)n1)NCCCN1CCN(c2cccc(Cl)c2)CC1 | 5%
COc1ccc(-c2cc(C(=O)N(C)CC(=O)Nc3ccccc3Cl)c3ccccc3n2)cc1OC | 49.2% (active)
CC1CCCCC1NC(=O)/C(C#N)=C/C=C/c1ccccc1[N+](=O)[O-] (stereo not given) | 93% (active)
CC1(C)Cc2nc3sc4c(SCC(=O)NC(c5ccccc5)c5ccccc5)ncnc4c3cc2CO1 | 2.85%
Clc1ccc2c(c1)C1=C(C(c3ccncc3)O2)C(c2ccc(Br)cc2)n2ncnc2N1 (stereo not given) | 25.8%
O=C(Nc1cccc(-c2cccc(Cl)c2)c1)C1CCN(C2CCC2)CC1 | 31.5%
Cn1cc([N+](=O)[O-])c(C(=O)Nc2cnn(Cc3ccc(F)cc3)c2)n1 | 57.5% (active)

SMILES | inhibition
CSc1nnc(NC(=O)c2nc(S(=O)(=O)Cc3ccc(C)cc3)ncc2Cl)s1 | 99% (active)
CCCCn1ccnc1C(=O)c1cccc(S(=O)(=O)N2c3ccccc3CC2C)c1 (stereo not given) | 9.35%
O=C1/C(=C\c2ccccc2Cl)SC(=S)N1CCC(=O)N1CCCc2ccccc21 | 60.8% (active)
COc1cc(SC)ccc1C(=O)Nc1nc(C)cs1 | 57.5% (active)
COc1ccc(CN2CN(C(C)C)CSC2=S)cc1 | -10.1%
C=C(C)COc1ccc(-c2n[nH]c(C)c2-c2ccccc2)c(O)c1 | 2.2%
CCOC(=O)c1c(NC(=O)c2ccc(S(=O)(=O)N(C)CC3CCCO3)cc2)sc2c1CC(C)(C)NC2(C)C (stereo not given) | 47.1% (active)
CS(=O)(=O)N(CC(O)Cn1c2ccccc2c2ccccc21)c1cccc2ccccc12 (stereo not given) | 15.5%
CC1(C)CCSC(/C=C/c2ccccc2)=N1 | 68% (active)
C=CC[C@H](CC(=O)N(CCO)Cc1ccccc1)C(=O)N[C@@H](COC(=O)[C@@H](CC=C)Cc1ccc(F)cc1)Cc1ccccc1 | 1.35%
COc1ccc(OC)c(NC(=O)c2sc3nc(C)cc(C)c3c2N)c1 | 15.5%
Oc1ccc(N=Nc2nccs2)c(O)c1 | 35%
O=S(=O)([N-]c1nc2ccccc2nc1-[n+]1ccc(Cc2ccccc2)cc1)c1ccc(Br)s1 | 60% (active)
CC[C@]1(C(=O)OC)[C@H]2C(=O)N(Cc3ccccc3)C(=O)[C@H]2[C@H]2CN=C(SCc3ccc(Cl)cc3)N21 | 99.7% (active)
Cc1cccc(NC(=O)c2nc(S(=O)(=O)Cc3ccccc3)ncc2Cl)c1 | 95.2% (active)
C=CCC[C@@H](Cc1ccc(F)cc1)C(=O)O[C@H](CNC(=O)[C@H](CC=C)CC(=O)N(CCO)Cc1ccccc1)c1ccccc1 | 12.4%
Oc1ccc(/C=N/Nc2nc(-c3ccccc3F)nc3ccccc23)c(O)c1 | 54.6% (active)
CCOc1cc(/C=C/c2nc3ccccc3c(=O)[nH]2)cc(Br)c1OC | 69.5% (active)
CCc1ccc2c(c1)C1(NN=C(c3ccccc3)S1)C(=O)N2 (stereo not given) | 53.1% (active)
COc1ccc(-c2cc(C3CCN(c4ncccc4[N+](=O)[O-])CC3)[nH]n2)cc1 | 24.6%
Cc1ccc(-c2nn(C(C)(C)C)c3ncnc(N)c23)cc1 | 67% (active)
Cc1[nH]c(C)c(S(=O)(=O)N2CCN(c3cccc(C(F)(F)F)c3)CC2)c1C(=O)N1CCCCC1 | 52.8% (active)

SMILES | inhibition
COc1ccc(/C=C/C(=O)Nc2ccc(C34CC5CC(CC(O)(C5)C3)C4)cc2)cc1OC | 36.9%
C=CCSc1nsc(NC(=O)Nc2cccc(C(C)=O)c2)n1 | 66.8% (active)
O=C1N/C(=C/c2cccn2-c2ccccc2)C(=O)N1c1cccc(Cl)c1 | 59.4% (active)
Cc1ccc2occ(/C=N/NC(=O)c3ccccc3C)c(=O)c2c1 | 65.8% (active)
N=c1c2c(-c3ccccc3)c(-c3ccccc3)n(Cc3ccccc3)c2ncn1CCCO | 62.9% (active)
O=C1CN(c2nc(-c3ccccc3)c3cc(Br)ccc3n2)c2ccccc2N1 | 16.2%
CC(C)=CC(=O)Nc1nnc(-c2ccc(F)cc2)s1 | -17.9%
CCOc1ccc(-n2c(O)c(/C=N/Nc3nc(C)cc(C)n3)c3ccccc3c2=O)cc1 | 35.1%
CCOC(=O)c1ccc(NC(=O)c2c(NCc3ccccc3)[nH]c(=O)[nH]c2=O)cc1 | 12.4%
Nc1cccc(-c2cc(-c3ccccc3)nc(-c3cccc(N)c3)n2)c1 | 9.85%
Cc1nc(/N=C(\N)NC(=O)NC2CCCCC2)nc2ccccc12 | 43.9% (active)
Cc1ccc(C(=O)Nc2sc(Cc3ccc4c(c3)OCO4)c(C)c2C(N)=O)cc1 | 40%
Oc1c(Br)cccc1/C=N/Nc1c(F)c(F)c(F)c(F)c1F | 58.2% (active)
COc1ccc(-c2cc(C(F)(F)F)nc(S(C)(=O)=O)n2)cc1OC | 56.1% (active)
O=C(CCCN1C(=O)/C(=C\c2ccccc2)SC1=S)Nc1ccccc1O | 69.7% (active)
COc1cc2c(cc1NC(=O)COC(=O)/C=C/c1ccccc1)oc1ccccc12 | -6.7%
O=C(CCCN1C(=O)/C(=C\c2ccco2)SC1=S)Nc1cccc2ccccc12 | 94.5% (active)
COc1ccc2sc(-c3ccc(S(C)(=O)=O)cc3)c(C#Cc3cncn3C)c2c1 | 60.5% (active)
Cc1cccc(CS(=O)(=O)c2ncc(Cl)c(C(=O)Nc3ccc(F)cc3)n2)c1 | 75.5% (active)
O=C1NC(Nc2nc3ccccc3s2)(C(F)(F)F)C(=O)N1C1CCCCC1 (stereo not given) | 62.5% (active)
CCn1c(/C=C/Nc2ccccc2)[n+](CC)c2ccc(C(=O)OCC(F)(F)F)cc21 | 13.1%
Cc1nc(SCC(=O)Nc2cc(C)on2)c2c(C)c(C)sc2n1 | 27.6%

SMILES | inhibition
COc1ccc(C(=O)/C=C/c2cccnc2)c(OC)c1 | -4.6%
CN(C)c1ccc(-n2cccc2/C=C2/SC(=Nc3ccc(F)cc3)NC2=O)cc1 | 12.6%
COc1ccc(-c2cc(C(=O)N(C)Cc3ccc(OC)c(OC)c3OC)c3ccccc3n2)cc1OC | 46.9% (active)
O=C(/C=C/c1ccc(OCc2c(F)cccc2Cl)cc1)N1CCOCC1 | 66.7% (active)
C=CCC[C@@H](Cc1ccc(F)cc1)C(=O)OC[C@H](Cc1c[nH]c2ccccc12)NC(=O)[C@@H](CC=C)CC(=O)N(CCO)Cc1ccccc1 | 21.8%
COc1ccc(C2=Nn3c(nnc3-c3ccccc3OC)SC2)cc1OC1CCCC1 | 73.4% (active)
Cc1ccccc1C(=O)N1CCN(c2ccc(NC(=O)c3cccs3)cc2)CC1 | 48.6% (active)
COc1ccc(C2CC(c3ccccc3)=NN2C(=O)c2ccc(Cl)c([N+](=O)[O-])c2)cc1 (stereo not given) | 46.1% (active)
CC1=CC(C)(C)Nc2ccc(OC(=O)CN3C(=O)C4CCCCC4C3=O)cc21 (stereo not given) | 9.75%
Fc1ccc(CNc2nc3ccccc3n3nnnc23)cc1 | 9.85%
Cc1cc(NC(=O)/C=C/C(=O)N(c2ccccc2C)C(C(=O)NC2CCCC2)c2ccc(F)cc2)no1 (stereo not given) | 70% (active)
CCCC(=O)Nc1nc2ccc(NC(=O)c3cccnc3)cc2s1 | 48.4% (active)
N#CC1=C(N)Oc2cc(O)ccc2C1C1CCCCC1 (stereo not given) | 45.4% (active)
Cn1nc(-c2ccccc2)c(CSc2cccc(Cl)c2)c1Cl | 48.5% (active)
CCc1ccc(N(CC)c2ncnc3nc[nH]c23)cc1 | 52.4% (active)
COc1ccc(C(C(=O)NC2CCCCC2)N(C(=O)CCl)c2ccccc2Cl)cc1 (stereo not given) | 100% (active)
O=C1/C(=C/c2ccc(F)cc2)SC(=S)N1CCCC(=O)N1CCCCC1CCO (stereo not given) | 49.8% (active)
CCNC(=O)c1c(O)c2cccc3c2n(c1=O)CC3 | 75.1% (active)
COc1ccc(OC)c(C2C3=C(N=c4s/c(=C\c5cccc(O)c5)c(=O)n42)c2ccccc2CC3)c1 (stereo not given) | 28.1%
